Compounds without any hit were thinned out: in the full panel of roughly 79,000, 15% have a hit. Activity calls are given as the source filed them. Cut-off read from the data, not from the text of the source: active = growth inhibition above about 70%; inactive = the rest.
Key:
[1] = NCI Yeast Anticancer Drug Screen. Data for the mec2-1 strain (AID 157); conditions: S. cerevisiae mec2-1 strain, hits give high values
Outline: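 Vehicle-treated cultures served as reference for growth inhibition of compound-exposed mec2-1 yeast.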

[2] = NCI Yeast Anticancer Drug Screen. Data for the rad14 strain (AID 159);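 note: 0% = growth of vehicle-treated control cultures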; conditions: S. cerevisiae rad14 strain growth inhibition, hits give high values
Outline: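 Inhibition of growth is reported for a repair-deficient yeast mutant following compound treatment, calculated relative to cultures that received vehicle.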

[3] = NCI Yeast Anticancer Drug Screen. Data for the sgs1 mgt1 strain (AID 161);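 note: 0% = growth of cultures given vehicle only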; conditions: S. cerevisiae sgs1 mgt1 strain, hits give high values
Outline: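 Genetically altered yeast, compound exposure, growth inhibition relative to vehicle.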

[4] = NCI Yeast Anticancer Drug Screen. Data for the CLN2oe strain (AID 163);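 note: 0% = growth of vehicle-only control cultures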; conditions: S. cerevisiae CLN2oe strain, hits give high values
Outline: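 Inhibition relative to vehicle-treated yeast is reported. Cells: strain with genetic alteration in cell-cycle control, grown with compound.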

[5] = NCI Yeast Anticancer Drug Screen. Data for the cln2 rad14 strain (AID 165);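 note: 0% = growth equal to vehicle treated cultures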; conditions: S. cerevisiae cln2 rad14 strain, hits give high values
Outline: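 Each compound was tested on cln2 rad14 yeast. Inhibition of growth was calculated against vehicle-exposed controls.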

[6] = NCI Yeast Anticancer Drug Screen. Data for the bub3 strain (AID 167); conditions: S. cerevisiae bub3 mutant strain, hits give high values
Outline: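 Mutant yeast screening strain plus compound; vehicle-treated cultures serve as the 0% inhibition reference.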

[7] = NCI Yeast Anticancer Drug Screen. Data for the wt2 strain (AID 169); conditions: S. cerevisiae wt2 strain growth inhibition, hits give high values
Outline: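 Inhibition of yeast growth was determined after compound treatment, normalised to controls receiving only vehicle.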

[8] = NCI Yeast Anticancer Drug Screen. Data for the mlh1 strain (AID 171);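 note: 0% = growth of vehicle-treated control cultures of the same strain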; conditions: S. cerevisiae mlh1 strain growth inhibition, hits give high values
Outline: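 Vehicle-normalised growth inhibition of a repair- or checkpoint-altered yeast strain following compound treatment.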

[9] = NCI Yeast Anticancer Drug Screen. Data for the sgs1 strain (AID 173);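 note: 0% = growth of vehicle-only control cultures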; conditions: S. cerevisiae sgs1 mutant, hits give high values
Outline: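 Screen format: yeast with repair or checkpoint alterations, compound exposure, growth read relative to vehicle.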

[10] = NCI Yeast Anticancer Drug Screen. Data for the mlh1 rad18 strain (AID 175); conditions: S. cerevisiae mlh1 rad18 strain growth inhibition, hits give high values
Outline: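 Vehicle-treated cultures served as the reference for growth inhibition in a yeast strain carrying DNA damage repair alterations exposed to each compound.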

[11] = NCI Yeast Anticancer Drug Screen. Data for the rad18 strain (AID 177); conditions: S. cerevisiae rad18 mutant growth inhibition, hits give high values
Outline: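 Test articles were incubated with altered yeast defective in DNA damage repair. Results are given as inhibition of growth versus vehicle.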

[12] = NCI Yeast Anticancer Drug Screen. Data for the rad52 strain (AID 147);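 note: 0% = growth of vehicle-treated control cultures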; conditions: S. cerevisiae rad52 mutant growth inhibition, hits give high values
Outline: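 Vehicle-treated cultures served as the reference for growth inhibition of compound-exposed yeast bearing a DNA repair mutation.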

[13] = NCI Yeast Anticancer Drug Screen. Data for the wt1 strain (AID 149);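 note: 0% = growth of vehicle-treated wt1 cultures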; conditions: S. cerevisiae wt1 strain (SPY 50644) growth inhibition, hits give high values
Outline: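 Each compound is tested on wt1 yeast and the loss of growth versus vehicle gives the inhibition value.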

[14] = NCI Yeast Anticancer Drug Screen. Data for the rad50EPP+ strain (AID 151);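 note: 0% = growth of vehicle-treated control cultures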; conditions: S. cerevisiae rad50 mutant strain, hits give high values
Outline: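 In this screen, rad50EPP+ yeast were exposed to compounds. Growth inhibition was scored against vehicle-treated controls.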

[15] = NCI Yeast Anticancer Drug Screen. Data for the mgt1 strain (AID 153); conditions: S. cerevisiae mgt1 mutant growth inhibition, hits give high values
Outline: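 mgt1 strain exposed; growth vs vehicle control recorded as inhibition.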

[16] = NCI Yeast Anticancer Drug Screen. Data for the rad50 strain (AID 155);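 note: 0% = growth of vehicle-only cultures of the same strain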; conditions: S. cerevisiae rad50 strain growth inhibition, hits give high values
Outline: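 Vehicle-treated cultures provide the reference for the growth inhibition reported for compound-exposed, repair-deficient yeast.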

[17] = at 5.0 µM (retest, dose inferred, filed as 0.5)
[18] = at 50.0 µM (retest, dose inferred, filed as 5.0)

Measured: growth inhibition

CCOC(=O)C1([Se]c2ccccc2)CCCC1=O (centres undefined)
inactive: [1]; [17] -18% | [1]; at 11.0 µM 9% | [1]; at 33.0 µM 30% | [1]; [18] 43% | [1]; at 100.0 µM -11% | [2]; at 1.2 µM -9% | [2]; at 3.7 µM 1% | [2]; at 11.0 µM -11% | [2]; at 33.0 µM 25% | [3]; [17] -3% | [3]; [18] 59% | [4]; at 1.2 µM 2% | [4]; at 3.7 µM 6% | [4]; at 11.0 µM 16% | [4]; at 33.0 µM 11% | [4]; at 100.0 µM 68% | [5]; [17] 14% | [5]; [18] 52% | [6]; at 1.2 µM -4% | [6]; at 3.7 µM 0% | [6]; [17] 10% | [6]; at 11.0 µM -13% | [6]; at 33.0 µM 13% | [7]; at 1.2 µM 2% | [7]; at 3.7 µM 21% | [7]; at 11.0 µM 22% | [7]; at 33.0 µM 49% | [8]; at 1.2 µM 8% | [8]; at 3.7 µM 6% | [8]; at 11.0 µM 33% | [8]; at 33.0 µM 58% | [9]; at 1.2 µM 22% | [9]; at 3.7 µM 42% | [9]; at 11.0 µM 56% | [10]; [17] 34% | [11]; at 1.2 µM 9% | [11]; at 3.7 µM 21% | [11]; at 11.0 µM 30% | [11]; at 33.0 µM 65%
active: [1]; at 50.0 µM 71.8% | [2]; at 100.0 µM 94% | [3]; at 50.0 µM 84.2% | [5]; at 50.0 µM 73.2% | [6]; [18] 82% | [6]; at 50.0 µM 81.2% | [6]; at 100.0 µM 90% | [7]; at 100.0 µM 88% | [8]; at 100.0 µM 83% | [9]; at 33.0 µM 75% | [9]; at 100.0 µM 97% | [10]; [18] 87% | [10]; at 50.0 µM 76.6% | [11]; at 100.0 µM 91%

O=C1C=C(CN(CCCl)CCCl)C(=O)C=C1CN(CCCl)CCCl
inactive: [12]; at 1.2 µM 0% | [12]; at 3.7 µM 0% | [12]; at 11.0 µM 4% | [12]; at 33.0 µM 14% | [12]; at 100.0 µM 46% | [13]; at 1.2 µM -3% | [13]; at 3.7 µM 0% | [13]; at 11.0 µM 1% | [13]; at 33.0 µM 3% | [13]; at 100.0 µM 4% | [14]; at 1.2 µM 1% | [14]; at 3.7 µM -2% | [14]; at 11.0 µM 0% | [14]; at 33.0 µM 3% | [14]; at 100.0 µM 13% | [15]; at 1.2 µM -5% | [15]; at 3.7 µM 0% | [15]; at 11.0 µM -1% | [15]; at 33.0 µM -1% | [15]; at 100.0 µM 0% | [16]; at 1.2 µM -1% | [16]; at 3.7 µM -1% | [16]; [17] 1% | [16]; at 11.0 µM 0% | [16]; at 33.0 µM 12% | [16]; [18] 32% | [16]; at 50.0 µM 14.8% | [16]; at 100.0 µM 35% | [1]; at 1.2 µM -5% | [1]; at 3.7 µM -8% | [1]; [17] 0% | [1]; at 11.0 µM -3% | [1]; at 33.0 µM 3% | [1]; [18] 12% | [1]; at 50.0 µM 26.1% | [1]; at 100.0 µM 15% | [2]; at 1.2 µM 1% | [2]; at 3.7 µM 4% | [2]; at 11.0 µM 9% | [2]; at 33.0 µM 28% | [2]; at 100.0 µM 61% | [3]; [17] -2% | [3]; [18] 24% | [3]; at 50.0 µM 35.2% | [4]; at 1.2 µM -7% | [4]; at 3.7 µM -8% | [4]; at 11.0 µM -11% | [4]; at 33.0 µM -7% | [4]; at 100.0 µM -12% | [5]; [17] -3% | [5]; [18] 8% | [5]; at 50.0 µM 7.6% | [6]; at 1.2 µM -2% | [6]; at 3.7 µM -6% | [6]; [17] -1% | [6]; at 11.0 µM -7% | [6]; at 33.0 µM -6% | [6]; [18] 8% | [6]; at 50.0 µM 1.95% | [6]; at 100.0 µM -9% | [7]; at 1.2 µM 0% | [7]; at 3.7 µM -3% | [7]; at 11.0 µM -1% | [7]; at 33.0 µM -1% | [7]; at 100.0 µM 4% | [9]; at 1.2 µM 0% | [9]; at 3.7 µM 1% | [9]; at 11.0 µM 1% | [9]; at 33.0 µM 12% | [9]; at 100.0 µM 28% | [10]; [17] 2% | [10]; [18] 36% | [11]; at 1.2 µM 4% | [11]; at 3.7 µM 13% | [11]; at 11.0 µM 29%
active: [10]; at 50.0 µM 73.6% | [11]; at 33.0 µM 86% | [11]; at 100.0 µM 90%

O=C1C2CC(Cl)C(SSC3CC4C(=O)N(SC(Cl)(Cl)C(Cl)Cl)C(=O)C4CC3Cl)CC2C(=O)N1SC(Cl)(Cl)C(Cl)Cl (centres undefined)
active: [12]; at 1.2 µM 71% | [12]; at 3.7 µM 91% | [12]; at 11.0 µM 96% | [12]; at 33.0 µM 95% | [12]; at 100.0 µM 89% | [13]; at 3.7 µM 83% | [13]; at 11.0 µM 97% | [13]; at 33.0 µM 96% | [13]; at 100.0 µM 93% | [14]; at 1.2 µM 75% | [14]; at 3.7 µM 97% | [14]; at 11.0 µM 98% | [14]; at 33.0 µM 97% | [14]; at 100.0 µM 93% | [15]; at 3.7 µM 98% | [15]; at 11.0 µM 99% | [15]; at 33.0 µM 97% | [15]; at 100.0 µM 92% | [16]; at 3.7 µM 92% | [16]; [17] 98% | [16]; at 11.0 µM 97% | [16]; at 33.0 µM 96% | [16]; [18] 95% | [16]; at 50.0 µM 90.3% | [16]; at 100.0 µM 90% | [1]; at 3.7 µM 91% | [1]; [17] 100% | [1]; at 11.0 µM 99% | [1]; at 33.0 µM 98% | [1]; [18] 98% | [1]; at 50.0 µM 90.4% | [1]; at 100.0 µM 94% | [2]; at 1.2 µM 83% | [2]; at 3.7 µM 96% | [2]; at 11.0 µM 97% | [2]; at 33.0 µM 96% | [2]; at 100.0 µM 90% | [3]; [18] 95% | [3]; at 50.0 µM 89.5% | [5]; at 50.0 µM 84.9% | [6]; at 1.2 µM 80% | [6]; at 3.7 µM 99% | [6]; at 11.0 µM 99% | [6]; at 33.0 µM 96% | [6]; [18] 98% | [6]; at 50.0 µM 92.8% | [6]; at 100.0 µM 90% | [7]; at 3.7 µM 95% | [7]; at 11.0 µM 98% | [7]; at 33.0 µM 97% | [7]; at 100.0 µM 90% | [8]; at 3.7 µM 97% | [8]; at 11.0 µM 98% | [8]; at 33.0 µM 97% | [8]; at 100.0 µM 93% | [9]; at 1.2 µM 80% | [9]; at 3.7 µM 98% | [9]; at 11.0 µM 97% | [9]; at 33.0 µM 96% | [9]; at 100.0 µM 87% | [10]; [17] 99% | [10]; [18] 96% | [10]; at 50.0 µM 90.8%
inactive: [13]; at 1.2 µM 14% | [15]; at 1.2 µM 68% | [16]; at 1.2 µM 49% | [1]; at 1.2 µM 37% | [3]; [17] -9% | [5]; [17] -20% | [5]; [18] -57% | [6]; [17] -6% | [7]; at 1.2 µM 17% | [8]; at 1.2 µM 64%
